From PubChem BioAssay AID720519 (National Center for Advancing Translational Sciences (NCATS), 2013) come the findings set out here.

For orientation: inhibition means the relative decrease from the control value, in per cent.

The structures appear in SMILES notation. Inconclusive results are not listed. Unmarked numbers belong to inactive results. The source made the active and inactive calls. Calls come from the whole dose curve; as a rule, active = well fitted activation curve with a large enough effect; inconclusive = small, poorly fitted or top-dose-only effect; inactive = flat fitted curve, though single readings scatter.
Potency is the fitted concentration of half-maximal effect.

This assay in a line: qHTS for Inhibitors of Cell Surface uPA Generation: Confirmatory Assay for Cherry-picked Compounds. For inhibition: 0% is about no effect. Conditions: cell surface uPA activity generation, qHTS confirmation; series mostly up to 115 µM; inhibition: at the top concentration. An outline of the steps: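 RAW 264.7 cells at 4000/well, incubated overnight, then treated with compounds. After 24 h at 37 C, viability was read by ATPlite luminescence. An increase in signal indicates blocked uPA-dependent LF entry.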
Background: In qHTS, concentration-response curves come from the screen itself.
`CCn1nc(NS(=O)(=O)c2ccccc2)c2cc3cc(C)ccc3nc21`: the “inhibition” value was -3.18%.
Same read-out and setting: to `C/C(=N\NC(=S)NC(C)C)c1ccc(Cl)s1` belongs -2.05%; to `O=C(CCCC(=O)N(c1cccc(F)c1)C(C(=O)NC1CCCC1)c1ccc(O)cc1)Nc1ccccn1` (stereo unspecified), -2.36%.
The same measure, in the same setting: the result for `O=C(Nc1cccc(C2=NCCN2)c1)Nc1cccc(C2=NCCN2)c1` reads -3.27%.
`COc1cc2c(OC(C)=O)c3c(c(-c4ccc5c(c4)OCO5)c2cc1OC)C(=O)OC3`: the Potency was 2330 nM (active).
On to `O=C(COc1cccc2ccccc12)NNC(=O)c1cnccn1`, for which the “inhibition” value was -2.03%.
As for `O=C(NNC(=O)C1CC(c2cccs2)=NO1)Nc1ccccc1` (stereo unspecified), the “inhibition” value is -1.17%.
Regarding `COc1ccc(C(=O)c2sc(Nc3ccccc3)nc2N)cc1`, the “inhibition” value was 9.15%.
As to `CSc1nc(N)nc2c1ncn2CC(=O)NCC1CCCO1` (stereo unspecified), the “inhibition” value was 0.303%.
As for `Cc1ccc2[nH]c(CN3CCN(C)C(CCO)C3)c(C)c2c1` (stereo unspecified), the “inhibition” value is 7.04%.
The same measure, in the same setting: to `Cc1[nH]c2ccccc2c1C(=O)COC(=O)c1cccc(S(=O)(=O)N2CCCCC2)c1` belongs 0.068%.
Turning to `CC[C@]1(C(=O)OC)[C@H]2C(=O)N(C)C(=O)[C@H]2[C@H]2CN(C)C(=NC3CCCCC3)N21`, the “inhibition” value was 0.58%.
For the compound `COc1ccc(-n2nc(C(=O)Nc3cc(OC)c(OC)c(OC)c3)c3ccccc3c2=O)c(OC)c1`, the “inhibition” value is -2.46%.
On the same count and under the same terms, to `Cc1ccc(C)c(S(=O)(=O)Nc2ccccc2C(=O)Nc2cc(C)on2)c1` belongs -2.99%.
On the same count and under the same terms, the result for `CCc1nccn1CCC(=O)N1CCc2c([nH]c3ccccc23)C1CC(C)C` (stereo unspecified) reads -0.754%; that for `Cc1cc(=O)n2nc(N3CCCC(C(=O)NCc4ccc(Cl)cc4)C3)sc2n1` (stereo unspecified), -2.22%; that for `CCOc1cc(/C=N/Nc2cc(C)nc3ccc(C)cc23)ccc1O`, -1.72%.
The same measure, in the same setting: the result for `COC(=O)[C@@]1(Cc2ccc(F)cc2)[C@H]2c3cc(C(=O)N(C)C)n(Cc4c(CO)[nH]cc(C)c4=O)c3C[C@H]2CN1C(=O)c1ccccc1` reads -0.239%.
As for `CCc1ccc(S(=O)(=O)NCCc2cn3cccc(C)c3n2)s1`, the “inhibition” value was -2.57%.
As for `CCCc1nc2c(=O)n(C)c(=O)[nH]c2n1CCC`, the “inhibition” value was 1.04%.
Consider `COc1cccc(NC(=O)N2C3CCCC2CC(NC(C)=O)C3)c1` (stereo unspecified), for which the “inhibition” value is 0.143%.
